The term AC50 denotes the midpoint of the concentration-response curve, whichever way the signal moves.

Common to all, as to settings: mRNA level, 48 h; actives raise or lower the signal
Read-out in assay [1]: Glutamate-cysteine ligase catalytic (GCLC), GCLC (gene 2729)
The assay is described as follows: LTEA_HepaRG_GCLC: Life Technologies and Expression Analysis (LTEA) Assay for Glutamate-cysteine ligase catalytic (GCLC) using HepaRG (AID 2283498). In a few lines:
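Oxidative-stress marker GCLC is measured as mRNA change in human HepaRG liver cells after 48 h chemical treatment in 0.5% DMSO, eight concentrations from 100 uM. Activity is fitted bidirectionally against vehicle.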

Read-out in assay [2]: growth arrest and DNA damage 45 (GADD45G), GADD45G (gene 10912)
Description: LTEA_HepaRG_GADD45G: Life Technologies and Expression Analysis (LTEA) Assay for growth arrest and DNA damage 45 (GADD45G) using HepaRG (AID 2283499). In short, it runs like this:
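Gain or loss of GADD45G mRNA, quantified by TaqMan qRT-PCR against three housekeeping genes, is fitted in both directions relative to 0.5% DMSO. Human HepaRG cultures receive test chemical for 48 h at up to 100 uM.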

Read-out in assay [3]: Glutamate-cysteine ligase regulatory (GCLM), GCLM (gene 2730)
The assay is described as follows: LTEA_HepaRG_GCLM: Life Technologies and Expression Analysis (LTEA) Assay for Glutamate-cysteine ligase regulatory (GCLM) using HepaRG (AID 2283500). In short, it runs like this: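 HepaRG, 48 h dosing, 100 uM top, half-log x8, 0.5% DMSO vehicle. Readout: GCLM mRNA by TaqMan qRT-PCR, housekeeping-normalized (ACTB/GAPDH/POLR2A). Curves fit bidirectionally vs DMSO baseline.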

Read-out in assay [4]: Glutathione S-transferase M3 (GSTM3), GSTM3 (gene 2947)
The assay is described as follows: LTEA_HepaRG_GSTM3: Life Technologies and Expression Analysis (LTEA) Assay for Glutathione S-transferase M3 (GSTM3) using HepaRG (AID 2283501). In a few lines: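 HepaRG, plated 48 h, then serum-free induction medium; test chemical 48 h, duplicate; 100 uM top, half-log x8, 0.5% DMSO. Read-out: GSTM3 mRNA (TaqMan qRT-PCR, Fluidigm array). Bidirectional fit vs DMSO.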

Read-out in assay [5]: Heat shock 70 kDa protein 1 (HSPA1A), gene 3303
Description: LTEA_HepaRG_HSPA1A: Life Technologies and Expression Analysis (LTEA) Assay for Heat shock 70 kDa protein 1 (HSPA1A) using HepaRG (AID 2283502). In a few lines: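 HepaRG, 48 h exposure, 8-pt half-log CRC from 100 uM in 0.5% DMSO, duplicates. Readout: TaqMan qRT-PCR of HSPA1A mRNA, housekeeping-normalized (ACTB/GAPDH/POLR2A). Bidirectional fit vs 0.5% DMSO baseline.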

Read-out in assay [6]: Hypoxia-inducible factor 1-alpha (Homo sapiens) (UniProt Q16665)
The assay is described as follows: LTEA_HepaRG_HIF1A: Life Technologies and Expression Analysis (LTEA) Assay for Hypoxia-inducible factor 1 (HIF1A) Trancription factor using HepaRG (AID 2283503). In a few lines: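 Gain- or loss-of-signal HIF1A mRNA changes are fitted against a DMSO baseline. HepaRG cultures receive eight concentrations, highest 100 uM, for 48 h in serum-free induction medium with 0.5% DMSO.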

Read-out in assay [7]: 3-Hydroxy-3-Methylglutaryl-CoA Synthase 2 (HMGCS2), HMGCS2 (gene 3158)
The assay is described as follows: LTEA_HepaRG_HMGCS2: Life Technologies and Expression Analysis (LTEA) Assay for 3-Hydroxy-3-Methylglutaryl-CoA Synthase 2 (HMGCS2) using HepaRG (AID 2283504). In short, it runs like this:
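HepaRG, plated 48 h then switched to serum-free induction media; cmpd 8-pt, max 100 uM, 1/2-log, 0.5% DMSO, n=2, 48 h. HMGCS2 mRNA by Fluidigm TaqMan qRT-PCR, ACTB/GAPDH/POLR2A norm; bidirectional fit vs DMSO.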

Read-out in the next assay: HGF (gene 3082)
The assay is described as follows: LTEA_HepaRG_HGF: Life Technologies and Expression Analysis (LTEA) Assay for Hepatocyte Growth Facto (HGF) using HepaRG (AID 2283505). In a few lines: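 Read-out is HGF transcript level by qRT-PCR, normalized to three housekeeping genes, fitted bidirectionally against 0.5% DMSO vehicle. Human HepaRG cells received test chemicals for 48 h at up to 100 uM.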

Read-out in assay [8]: Insulin Like Growth Factor 1 (IGF1), IGF1 (gene 3479)
Description: LTEA_HepaRG_IGF1: Life Technologies and Expression Analysis (LTEA) Assay for Insulin Like Growth Factor 1 (IGF1) using HepaRG (AID 2283506). In a few lines: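 qRT-PCR readout of IGF1 mRNA, normalized to three housekeeping genes, after 48 h chemical exposure of HepaRG cells. Concentrations: 8-point half-log series, top 100 uM, 0.5% DMSO vehicle. Gain or loss fitted against DMSO baseline.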

Read-out in assay [9]: Intercellular Adhesion Molecule 1 (ICAM1), ICAM1 (gene 3383)
The assay is described as follows: LTEA_HepaRG_ICAM1: Life Technologies and Expression Analysis (LTEA) Assay for Intercellular Adhesion Molecule 1 (ICAM1) using HepaRG (AID 2283507). In a few lines: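 Readout is qRT-PCR mRNA level, normalized to three housekeeping genes and fitted bidirectionally against 0.5% DMSO vehicle. Human HepaRG cultures received compound for 48 h, top concentration 100 uM with half-log dilutions.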

Read-out in assay [10]: Interleukin 6 (IL6), IL6 (gene 3569)
Description: LTEA_HepaRG_IL6: Life Technologies and Expression Analysis (LTEA) Assay for Interleukin 6 (IL6) using HepaRG (AID 2283509). In a few lines:
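Changes in IL6 mRNA, up or down relative to 0.5% DMSO controls, were derived from concentration-response curves in human HepaRG cells treated for 48 h at up to 100 uM, with ACTB, GAPDH and POLR2A as normalizers.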

Read-out in assay [11]: Interleukin 6 Receptor (IL6R), IL6R (gene 3570)
The assay is described as follows: LTEA_HepaRG_IL6R: Life Technologies and Expression Analysis (LTEA) Assay for Interleukin 6 Receptor (IL6R) using HepaRG (AID 2283510). In short, it runs like this: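 HepaRG, 48 h exposure, 8-pt half-log series, top 100 uM, 0.5% DMSO vehicle, duplicates. Read-out: TaqMan qRT-PCR of IL6R transcript, housekeeping-gene normalized. Gain or loss fitted relative to DMSO baseline.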

Read-out in assay [12]: Potassium channel subfamily K member 1 (KCNK1), KCNK1 (gene 3775)
Description: LTEA_HepaRG_KCNK1: Life Technologies and Expression Analysis (LTEA) Assay for Potassium channel subfamily K member 1 (KCNK1) using HepaRG (AID 2283511). In a few lines: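 Human HepaRG cultures receive test chemicals for 48 h in 0.5% DMSO, top concentration 100 uM with half-log dilutions. Induction or suppression of KCNK1 mRNA relative to DMSO is derived by bidirectional fitting of qRT-PCR data.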

Read-out in assay [13]: Keratin 19 (KRT19), KRT19 (gene 3880)
The assay is described as follows: LTEA_HepaRG_KRT19: Life Technologies and Expression Analysis (LTEA) Assay for Keratin 19 (KRT19) using HepaRG (AID 2283512). In a few lines: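 KRT19 transcript levels, measured by Fluidigm qRT-PCR against three housekeeping genes, are fitted for gain or loss of signal relative to DMSO. Human HepaRG cells receive test chemicals (top 100 uM, half-log steps, 0.5% DMSO) for 48 hours.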

Read-out in assay [14]: JUN Transcription Factor, JUN (gene 3725)
The assay is described as follows: LTEA_HepaRG_JUN: Life Technologies and Expression Analysis (LTEA) Assay for JUN Transcription Factor using HepaRG (AID 2283513). In a few lines: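 HepaRG, 48 h exposure, 8-pt half-log series top 100 uM, 0.5% DMSO, duplicate. JUN mRNA by qRT-PCR (Fluidigm), housekeeping-normalized (ACTB/GAPDH/POLR2A); bidirectional curve fit vs DMSO baseline.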

Read-out in assay [15]: Lipase C (LIPC), LIPC (gene 3990)
The assay is described as follows: LTEA_HepaRG_LIPC: Life Technologies and Expression Analysis (LTEA) Assay for Lipase C (LIPC) using HepaRG (AID 2283514). In a few lines: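 In this multiplexed gene-expression screen, human HepaRG cultures received test chemicals for 48 h across eight concentrations with 100 uM highest, in duplicate. Values reflect LIPC mRNA induction or suppression versus DMSO vehicle, from normalized qRT-PCR.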

Read-out in assay [16]: Lipoprotein lipase (LPL), LPL (gene 4023)
Description: LTEA_HepaRG_LPL: Life Technologies and Expression Analysis (LTEA) Assay for Lipoprotein lipase (LPL) using HepaRG (AID 2283515). In a few lines: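 Concentration-response testing used half-log steps from 100 uM in 0.5% DMSO on human HepaRG cells, 48 h, duplicate wells. Phenobarbital 1 mM served as induction control; LPL mRNA was normalized to ACTB, GAPDH, POLR2A.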

Read-out in assay [17]: MicroRNA 122 (MIR122), gene 406906
Description: LTEA_HepaRG_MIR122: Life Technologies and Expression Analysis (LTEA) Assay for MicroRNA 122 (MIR122) using HepaRG (AID 2283516). Further: the transcript read is the microRNA miR-122. In short, it runs like this:
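qRT-PCR read-out (TaqMan, Fluidigm array), normalized to three housekeeping genes; HepaRG cells dosed 48 h at 8 concentrations up to 100 uM in 0.5% DMSO, duplicate; gain or loss fitted against DMSO baseline.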

Read-out in assay [18]: matrix metalloproteinase-10 (MMP10), MMP10 (gene 4319)
Description: LTEA_HepaRG_MMP10: Life Technologies and Expression Analysis (LTEA) Assay for matrix metalloproteinase-10 (MMP10) using HepaRG (AID 2283517). In short, it runs like this: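 In differentiated HepaRG cultures kept in 0.5% DMSO, test chemicals act for 48 h over an eight-point range with a top dose of 100 uM. Expression is then quantified by TaqMan RT-PCR against ACTB, GAPDH and POLR2A.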

Read-out in assay [19]: Insulin-like growth factor-binding protein 1 (IGFBP1), IGFBP1 (gene 3484)
Description: LTEA_HepaRG_IGFBP1: Life Technologies and Expression Analysis (LTEA) Assay for Insulin-like growth factor-binding protein 1 (IGFBP1) using HepaRG (AID 2283508). In short, it runs like this: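 Thawed HepaRG cells are plated for 48 h, switched to serum-free induction medium, then dosed in duplicate for another 48 h (100 uM top, half-log steps). Lysates in RLT go to qRT-PCR, and gain or loss of signal is fitted relative to vehicle.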

Calls of active or inactive are those of the source. How the source made its calls: active means hit-call score of the fitted dose curve at least 0.9, where 1 is the maximum; inactive means score below 0.9.

Hypoxia-inducible factor 1-alpha (Homo sapiens), sequence (Q16665 whole entry, looked up): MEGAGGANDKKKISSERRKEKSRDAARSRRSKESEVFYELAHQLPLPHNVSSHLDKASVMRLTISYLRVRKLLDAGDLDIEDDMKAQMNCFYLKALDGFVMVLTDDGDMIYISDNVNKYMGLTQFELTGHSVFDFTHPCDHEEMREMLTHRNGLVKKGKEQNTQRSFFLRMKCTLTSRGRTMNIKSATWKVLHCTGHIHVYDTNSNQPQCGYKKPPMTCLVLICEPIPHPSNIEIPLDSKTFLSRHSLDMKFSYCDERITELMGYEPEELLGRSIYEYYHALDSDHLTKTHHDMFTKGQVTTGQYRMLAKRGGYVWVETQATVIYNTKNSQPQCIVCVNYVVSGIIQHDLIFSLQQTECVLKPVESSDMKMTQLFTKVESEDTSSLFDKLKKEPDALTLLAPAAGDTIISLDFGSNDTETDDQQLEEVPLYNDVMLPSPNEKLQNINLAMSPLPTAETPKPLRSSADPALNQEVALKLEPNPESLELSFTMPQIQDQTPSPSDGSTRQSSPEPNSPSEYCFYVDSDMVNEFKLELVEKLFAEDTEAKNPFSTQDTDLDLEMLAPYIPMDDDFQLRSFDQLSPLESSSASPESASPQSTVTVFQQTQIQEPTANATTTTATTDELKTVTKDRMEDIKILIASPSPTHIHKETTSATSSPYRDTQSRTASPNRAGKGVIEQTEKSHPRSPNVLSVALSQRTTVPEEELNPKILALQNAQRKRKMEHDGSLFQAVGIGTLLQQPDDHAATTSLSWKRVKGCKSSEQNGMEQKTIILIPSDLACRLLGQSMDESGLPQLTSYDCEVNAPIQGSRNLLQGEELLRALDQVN

Take `COC(=O)N(OC)c1ccccc1COc1ccn(-c2ccc(Cl)cc2)n1`: the AC50 in [1] was 80.8 µM (active); in assay [2], 79.5 µM (active); in assay [3], 50 µM (active); in assay [4], 80.3 µM (active); in assay [5], 12 µM (active); in assay [6] it was 50 µM (active). Also, the AC50 in [7] was 75.3 µM (active); in [8], 68.1 µM (active); in assay [9], 81.2 µM (active); in assay [10], 83.9 µM (active); in assay [12], 86.2 µM (active); in assay [13], 23.3 µM (active). Further, the AC50 is 50 µM (active) in assay [15], 76.1 µM (active) in assay [17] and 78.1 µM (active) in [18]. For the same compound, the compound was called inactive (in the assay with HGF (gene 3082); in assay [11]; in assay [14]; in [16]).

As to `COC(=O)C=C(C)OP(=O)(OC)OC`, the compound was called inactive in assay [1], in assay [2], in assay [3], in assay [4], in [5] and in assay [6]. Besides, the outcome (in [7]; in the assay with HGF (gene 3082); in assay [8]; in [9]; in assay [10]; in assay [11]) was inactive. Moreover, the outcome in assay [12], in assay [13], in assay [14], in assay [15], in assay [16] and in assay [18] was inactive.

As for `CCCCNC(=O)OCC#CI`, the AC50 in [1] is 0.00766 µM (active); in assay [5] it was 50 µM (active). Besides, the result (in assay [2]; in assay [3]; in assay [4]; in assay [6]; in assay [7]; with HGF (gene 3082)) was inactive. In addition, the outcome in [8], in assay [9], in assay [19], in assay [10], in [11] and in assay [12] was inactive. Moreover, the compound was classed as inactive in assay [13], in assay [14], in assay [15], in [16] and in assay [18].
